From PubChem BioAssay (NCATS)
Results filed as inconclusive are left out. Entries that show only a call come without a potency. Values without a mark were called inactive. Activity calls are given as the source filed them. The call rests on the fitted dose curve; in most records, active means well fitted inhibition curve with a large enough effect; inconclusive means small, poorly fitted or top-dose-only effect; inactive means no such curve, though single readings can be large or run the other way. Where a SMILES comes first, the peptide text is derived from it. Bridges are numbered along the chain shown (N, C = ends). [ ]: non-standard residue; d: D form. The star is where a group is joined. X1 = CCC(C)C(N)C1=NC(C(=O)*)CS1; PhLac = O=C(O)[CH](O)Cc1ccccc1; NMeV = CN[CH](C(=O)O)C(C)C; dOrn = NCCC[C@@H](N)C(=O)O

Experiments:
[1] = system: Zika virus NS2B-NS3 protease (unlinked complex); assay: Primary screen GU Rhodamine qHTS for Zika virus inhibitors: Unlinked NS2B-NS3 protease assay (AID 1347159); settings: Recombinant ZIKV NS2B-NS3 protease, Rhodamine110 substrate fluorescence; series mostly up to 107 µM; further: nearly all actives have a fitted effect of over 60% in size
In short: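 In dose–response format, inhibition of unlinked protease (25 nM) was measured with 1.5 microM bis-peptide Rhodamine110 substrate. Aprotinin served as the intraplate control.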

[2] = system: Zika virus NS2B-NS3 protease (linked construct); assay: Primary screen NINDS Rhodamine qHTS for Zika virus inhibitors (AID 1347160); settings: purified NS2B-NS3 protease, Rhodamine110 substrate fluorescence; series mostly up to 57.1 µM; further: nearly all actives have a fitted effect of over 55% in size
In short: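 Each compound, titrated, sat 15 min with 25 nM linked protease before 1.5 microM Rhodamine110 substrate went in. Fluorescence gain over the next 15 min, in pH 8.0 Tris with Tween 20, gave Hill-fitted curves.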
Potency means the concentration at half of the fitted maximal effect.

Compound	Potency [1]	Potency [2]	activity change, negative = inhibition [1]	outcome [2]
CC(=O)OC[C@@]12[C@H](O)C[C@@H](C)[C@]3(C[C@@H](c4ccoc4)OC3=O)[C@H]1C[C@H](O)C[C@]21CO1	inactive	inactive	–	–
CC1(C)CC[C@]2(C(=O)O)CC[C@]3(C)C(=CCC4[C@@]5(C)C[C@@H](O)[C@H](O)C(C)(C)C5CC[C@]43C)[C@@H]2[C@@H]1O (stereo not given in full)	inactive	inactive	–	–
C=C1C(=O)O[C@H]2[C@H]1[C@@H](OC(=O)C(C)CO)C[C@@]1(C)[C@H](O)CCC(=O)[C@H]21 (stereo not given in full)	inactive	inactive	–	–
COc1ccc2c(c1)O[C@H](O[C@@H]1O[C@H](CO)[C@@H](O)[C@H](O)[C@H]1O)C(=O)N2	inactive	inactive	–	–
COc1cc(C2c3cc(O)c(OC)cc3CC(CO)C2CO)ccc1O (stereo not given)	inactive	inactive	–	–
C=CC1(C)CC(O)C2(CCC3C(C)(C(=O)O)CCCC3(C)C2=O)C1 (stereo not given)	inactive	inactive	–	–
CCC(=O)NS(=O)(=O)c1ccc(-c2c(-c3ccccc3)noc2C)cc1	inactive	inactive	–	–
CC(C)(C)NCc1cc(Nc2ccnc3cc(Cl)ccc23)c2c(c1O)CCCC2	–	–	0% [at 1.28 µM]	inactive [at 0.684 µM]
C[C@@H](OC(=O)/C=C/c1ccc(O)cc1)C1=C[C@]2(C=C[C@@H]3C(C(=O)O)=CO[C@@H](O[C@@H]4O[C@H](CO[C@@H]5O[C@H](CO)[C@@H](O)[C@H](O)[C@H]5O)[C@@H](O)[C@H](O)[C@H]4O)[C@@H]32)OC1=O	inactive	inactive	–	–
C=C1CC/C=C(/CO)C(=O)C[C@@H]2[C@@H]1CC2(C)C	inactive	inactive	–	–
CCOC(=O)c1ccnc(CNCC(=O)N(CC)CCN(C)C)c1	inactive	inactive	–	–
O=C(O)C[C@@H](NC(=O)c1cc(-c2ccc(-c3ccncc3)cc2)cs1)c1ccccc1	15.8 µM (active)	20 µM (active)	–	–
COc1cc(N2CCC(N(C)C)CC2)ccc1Nc1ncc(Cl)c(Nc2ccccc2P(C)(C)=O)n1	inactive	inactive	–	–
CC(=O)OC(CSC1CCC(=O)OC(C)CCC(=O)C1)C(=O)O (stereo not given)	inactive	inactive	–	–
O=C(O)c1n[nH]c2c1C[C@H]1C[C@@H]21	inactive	inactive	–	–
O=C(O)C[C@H](O)C[C@H](O)/C=C/c1c(C2CC2)nc2ccccc2c1-c1ccc(F)cc1	inactive	inactive	–	–
CN1CCC(c2c[nH]c3ccc(NC(=O)c4ccc(F)cc4)cc23)CC1	inactive	inactive	–	–
O=C(c1ccc(C#Cc2cccc(F)c2)cn1)N1CC2CC2C1 (stereo not given)	inactive	inactive	–	–
COc1cc(/C=C/C(=O)O[C@H]2[C@H](OC(=O)/C=C/c3cc(OC)c(O)c(OC)c3)O[C@H](CO[C@@H]3O[C@H](CO)[C@@H](O)[C@H](O)[C@H]3O)[C@@H](O)[C@@H]2O)ccc1O	inactive	inactive	–	–
CC1(C)C(O)CCC2(C)C1C(O)C=C1COC(=O)C12O (stereo not given)	inactive	inactive	–	–
O=C1NCc2nc3ccccc3c(=O)n2C1Cc1c[nH]c2ccccc12 (stereo not given)	inactive	inactive	–	–
CCC(=O)N[C@@H]1Cc2ccccc2[C@H](c2ccccc2)C1	inactive	inactive	–	–
COC(=O)C12C(=O)C(C)=C(O)C1(C)C(C)=CC1C34CCC(OC3=O)C(C)(C)C4CCC12C (stereo not given)	inactive	inactive	–	–
CC(=O)N[C@H](Cc1ccc(O)cc1)C(=O)N[C@H](CCCN=C(N)N)C(=O)N[C@H](Cc1ccccc1)C(N)=O (Ac-[dY]-[dR]-[dF]-NH2)	inactive	inactive	–	–
CC1=C2CC3OC3(C)CCC3OC3(C)CC2OC1=O (stereo not given)	inactive	inactive	–	–

Compound	Potency [1]	Potency [2]	activity change, negative = inhibition [1]	outcome [2]
C=C(C)C(C)C1OC23CC4(CO2)C(CCC2C5(C)CCC(OC6OCC(O)C(OC7OC(CO)C(O)C(OC8OCC(O)C(O)C8O)C7O)C6OC6OC(CO)C(O)C6O)C(C)(C)C5CCC24C)C3C(C)(O)C1OC(C)=O (stereo not given)	inactive	inactive	–	–
CC12CC34C=CC(=O)C(C)(CCC(=O)O)C3C(CC1C4)O2 (stereo not given)	inactive	inactive	–	–
CC1=CC(=O)CC(C)(CO[C@@H]2O[C@H](CO)[C@@H](O)[C@H](O)[C@H]2O)C1(O)/C=C/C(C)=C/C(=O)O (stereo not given in full)	inactive	inactive	–	–
C[C@]1(OC(=O)/C=C/c2ccccc2)C[C@H](O)[C@]2(O)C=CO[C@@H](O[C@@H]3O[C@H](CO)[C@@H](O)[C@H](O)[C@H]3O)C12 (stereo not given in full)	inactive	inactive	–	–
OC[C@H]1O[C@@H](Oc2cc(O)cc(/C=C/c3ccc(O)cc3)c2)[C@H](O)[C@@H](O)[C@@H]1O	inactive	inactive	–	–
O=C1NC(Cc2ccc(O)cc2)C(=O)N2CCCC12 (stereo not given)	inactive	inactive	–	–
Cc1nc2c(-c3cnc(N)nc3)nc(N3CCOCC3)nc2n1C(C)C	inactive	inactive	–	–
CC1CCC2(NC1)OC1C(=O)C3C4CCC5CC(O[C@@H]6O[C@H](CO)[C@@H](O)[C@H](O)[C@H]6O[C@@H]6O[C@@H](C)[C@H](O)[C@@H](O)[C@H]6O)CCC5(C)C4CCC3(C)C1C2C (stereo not given in full)	inactive	inactive	–	–
CCC(C)C(N)C1=NC(C(=O)N[C@@H](CC(C)C)C(=O)N[C@H](CCC(=O)O)C(=O)N[C@H](C(=O)N[C@H]2CCCCNC(=O)[C@H](CC(N)=O)NC(=O)[C@@H](CC(=O)O)NC(=O)[C@H](Cc3cnc[nH]3)NC(=O)[C@@H](Cc3ccccc3)NC(=O)[C@H]([C@@H](C)CC)NC(=O)[C@@H](CCCN)NC2=O)[C@@H](C)CC)CS1 (stereo not given in full) (X1-L[dE]IK[dOrn]I[dF]H[dD]N; lactam 4-C)	inactive	inactive	–	–
CCc1cc2c(=O)c(-c3nc4ccccc4s3)coc2c(CN2CCCCC2)c1O	12.6 µM (active)	inactive	–	–
C[C@@H]1C[C@H]2[C@@H]3CCC4=CC(=O)C=C[C@]4(C)[C@@]3(F)[C@@H](O)C[C@]2(C)[C@@]1(O)C(=O)COP(=O)(O)O	inactive	inactive	–	–
CC(=O)OC[C@@]12[C@@H](OC(C)=O)C[C@@H](C)[C@](C)([C@@H]3C[C@H]4C=CO[C@H]4O3)[C@H]1CCC[C@]21CO1	inactive	inactive	–	–
COc1ccc2c(c1O)OC[C@H]1c3ccc(O)cc3O[C@@H]21	inactive	inactive	–	–
c1ccc(Cc2ncc3c(n2)CCNCC3)cc1	inactive	inactive	–	–
CC(=O)OC1C(O)C(C)=C(CCC(C)CC(=O)O)C2(C)CCCC(C)(C)C12 (stereo not given)	inactive	inactive	–	–
CC(=O)O[C@H]1[C@H](C)[C@@H](O)[C@H]2[C@@H]1C=C(C(=O)O)[C@H]1C[C@@H]3[C@H]([C@H]21)[C@H]1C(=O)O[C@@H]2CC[C@@]3(C)O[C@]1(O)[C@@H]2C	inactive	inactive	–	–
O=C(O[C@H]1[C@@H]2C=CO[C@@H](O[C@@H]3O[C@H](CO)[C@@H](O)[C@H](O)[C@H]3O)[C@@H]2[C@@]2(CO)O[C@@H]12)c1ccc(O)cc1	inactive	inactive	–	–
C=CC1C(O[C@@H]2O[C@H](CO)[C@@H](O)[C@H](O)[C@H]2O)OC=C(C(=O)OC)C1Cc1nccc2c1[nH]c1ccccc12 (stereo not given in full)	inactive	inactive	–	–
CCn1nnnc1NCc1ccc(C(C)C)cc1	inactive	inactive	–	–
O=C(/C=C/c1ccccc1)OCC1=CC[C@@H]2C(C(=O)O)=CO[C@@H](O[C@@H]3O[C@H](CO)[C@@H](O)[C@H](O)[C@H]3O)[C@H]12	inactive	inactive	–	–
CC(C)C(C(=O)N1CCCC1C(=O)O)N(C)C(=O)C(O)Cc1ccccc1 (stereo not given) (H-[PhLac]-[NMeV]-Pro-OH; configuration not given here)	inactive	inactive	–	–
OCC1=CC[C@@H]2C=CO[C@@H](O[C@@H]3O[C@H](CO)[C@@H](O)[C@H](O)[C@H]3O)[C@H]12	inactive	inactive	–	–
COc1cc2c(cc1O)C1(Cc3ccc4c(c3C1=O)OCO4)N(C)CC2 (stereo not given)	inactive	inactive	–	–
CC(C)(C)NCC(O)COc1cccc2c1CCCC2=O (stereo not given)	inactive	inactive	–	–
CCS(=O)(=O)N1CCC([C@@H](C)n2c(C)c(C(=O)NCc3c(OC)cc(C)[nH]c3=O)c3ccccc32)CC1	inactive	inactive	–	–
